# Source: PubChem BioAssay (National Center for Advancing Translational Sciences (NCATS))
# This is one part of a sample in which hits are shown more often than they occur.
# Tb PFK block = qHTS Assay to Find Inhibitors of T. brucei phosphofructokinase; 330,000 tested, 0.17% active; T. brucei PFK, ADP-Glo luminescence; ATP-dependent 6-phosphofructokinase (Trypanosoma brucei brucei), O15648; AID 485367, 2010; Potency, µM (titrated, usually from 57.5 µM), for the others: top-dose activity, negative = inhibition, hits mostly inhibitors;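 further: potency means the concentration at half of the fitted maximal effect; 0% = uninhibited 1x PFK enzyme wells and -100% = no-enzyme wells; nearly all actives have a fitted effect of over 60% in size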
#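 ADP-Glo luminescence quantified ADP after 45 min at room temperature, with 1.25 nM T. brucei PFK, 0.1 mM ATP and 0.5 mM fructose-6-phosphate in pH 8.0 TEA buffer. qHTS titrations up to 57 µM; curves classified by quality.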
# Pin1 inhibitor = qHTS Assay to Find Inhibitors of Pin1; Peptidyl-prolyl cis-trans isomerase NIMA-interacting 1 (Homo sapiens), Q13526; Pin1 FP peptide displacement, HiFluor488, 10 min; Potency, µM (titrated, usually from 115 µM), for inactives: at the highest dose activity, negative = inhibition, actives largely listed as inhibitors; 390,000 tested, 0.009% active; active means well fitted inhibition curve with a large enough effect in the polarisation, with a control signal flat, not every such curve was filed as active; inconclusive means small, poorly fitted or top-dose-only effect, or effect the other way, or a change in a side signal; inactive means no such curve, though single readings can be large or run the other way; the % refers to the polarisation; further: potency means the concentration at half of the fitted maximal effect
# Target sequence (Q13526 whole entry, looked up): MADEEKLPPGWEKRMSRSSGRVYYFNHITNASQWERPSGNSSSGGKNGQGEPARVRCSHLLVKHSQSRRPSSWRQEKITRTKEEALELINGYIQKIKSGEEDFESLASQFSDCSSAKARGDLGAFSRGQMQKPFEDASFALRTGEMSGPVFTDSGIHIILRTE
# PI5P4K alpha inh = qHTS for Inhibitors of phosphatidylinositol 5-phosphate 4-kinase (PI5P4K). Phosphatidylinositol 5-phosphate 4-kinase type-2 alpha (Homo sapiens), P48426. PI5P4Kalpha enzyme, ADP-Glo luminescence, 60 min; hits give low values. max response, %. 330,000 tested, 1.2% active; active means max response of -50% or lower; inconclusive means between -30% and -50%; inactive means -30% or higher; further: value at the top dose of about 77 µM
#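 Luminescence from ADP-Glo served as readout of PI5P4Kalpha activity in a qHTS format. Reaction: enzyme, substrate, compound, ATP at 5 microM final, 60 min at RT.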
# PGK inhibitor = qHTS Assay to Find Inhibitors of Phosphoglycerate Kinase; Potency, µM (doses to about 57.5 µM), without a hit: at the top dose activity change, negative = inhibition, most hits filed as inhibitors; Phosphoglycerate kinase, glycosomal (Trypanosoma brucei brucei), P07378; AID 602233, 2012; 380,000 tested, 0.043% active; PGK/GAPDH coupled, Kinase-Glo luminescence, 60 min; further: potency means the concentration at half of the fitted maximal effect; nearly all actives have a fitted effect of over 60% in size
#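 Luminescent ATP detection (Kinase-Glo Plus) follows a 60-minute room-temperature incubation, with wells lacking PGK as controls. Buffer: 100 mM TEA (pH 7.6), 5 mM MgCl2, 0.01% Tween-20. Coupling enzyme GAPDH (100 nM final) supplies unstable 1,3-BPG in-well.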
# PI4K2A block = qHTS for small molecular inhibitors of PI4K2A | Phosphatidylinositol 4-kinase type 2-alpha (Homo sapiens), Q9BTU6 | purified PI4K2A, ADP-Glo luminescence, 1 h; hits give low values | activity change, negative = inhibition, % at 76.9 µM | 420,000 tested, 0.13% active | AID 1346378, 2018; in the data active means activity change below about -50%; inconclusive means mostly about -30% to -49%;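 further: -100% = wells without enzyme as full effect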
# Target sequence (Q9BTU6 whole entry, looked up): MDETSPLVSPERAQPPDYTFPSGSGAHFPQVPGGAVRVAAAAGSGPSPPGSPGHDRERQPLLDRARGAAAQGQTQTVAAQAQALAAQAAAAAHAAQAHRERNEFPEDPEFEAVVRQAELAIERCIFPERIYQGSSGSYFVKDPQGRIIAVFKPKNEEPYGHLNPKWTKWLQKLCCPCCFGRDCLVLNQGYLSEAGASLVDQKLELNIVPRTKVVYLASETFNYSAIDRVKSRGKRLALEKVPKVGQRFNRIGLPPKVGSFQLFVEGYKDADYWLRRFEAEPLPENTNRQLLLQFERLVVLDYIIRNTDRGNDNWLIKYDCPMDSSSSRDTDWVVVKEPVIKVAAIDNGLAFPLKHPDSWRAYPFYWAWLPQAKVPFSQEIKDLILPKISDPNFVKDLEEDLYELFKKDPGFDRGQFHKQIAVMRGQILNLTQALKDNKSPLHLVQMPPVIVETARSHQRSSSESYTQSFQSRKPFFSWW
#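 PI4K2A activity was measured by ADP-Glo luminescence: enzyme (4 ug/mL stock) and phosphatidylinositol (1.2 mM stock) in Tris pH 7.5/MgCl2/EGTA/Triton X-100 buffer were reacted with ATP (300 microM stock) for one hour at ambient temperature.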
# ADP-Glo counter = qHTS for Inhibitors of PI5P4K: ADP-Glo counter assay; shares compounds with PI5P4K alpha inh; ADP-Glo detection counter-screen, luciferase luminescence, no enzyme; Potency, µM (series often up to 76.9 µM), for the others: at the top dose activity change, negative = inhibition, most hits filed as inhibitors; 1,100 tested, under 10 active; AID 743285, 2014
# The depositor's hits bear a star; i = inactive; ? = inconclusive; . = no result shown. Unless noted, the call rests on the fitted dose curve; in most records, active means well fitted curve in the direction sought with a large enough effect; inconclusive means small, poorly fitted or top-dose-only effect, or another doubt; inactive means no such curve, though single readings can be large; an effect the other way counts as inactive or inconclusive. Unless noted, on the % scale 0 is the no-effect control and ±100 the full control effect.
SMILES,Tb PFK block,Pin1 inhibitor,PI5P4K alpha inh,PGK inhibitor,PI4K2A block,ADP-Glo counter
O=C(Nc1nc(-c2ccco2)cs1)c1ccccc1,-5%,58%,-63*,-4%,-10,-2%
CS(=O)(=O)N1N=C(c2ccco2)CC1c1ccco1 (stereo unspecified),-11%,4%,-64*,4%,-12,5%
O=C(O)C1Nc2c(Cl)cc(Cl)c(Cl)c2C2C=CCC12 (stereo unspecified),.,.,-76*,?,-6,0%
Cc1nn(-c2ccc(F)cc2)c2nc(N)c(C#N)c(-c3ccc(O)c(O)c3)c12,-4%,25%,?,-2%,8,.
CCC1=Nc2cc(C(=O)O)ccc2Sc2ccccc21,-2%,-2%,-57*,6%,2,-2%
COc1ccc(-c2cc(C(=O)N3CC4(C)CC3CC(C)(C)C4)no2)cc1 (stereo unspecified),3%,-17%,.,i,1,.
O=C(CN1CCOCC1)Nc1ccc(Cl)cn1,18%,4%,3,4%,-19,.
O=C(O)c1ccc([N+](=O)[O-])c2c1C(=O)c1ccccc1C2=O,.,-10%,0,-3%,-5,.
Cc1cc2nc(-c3ccco3)c(Cc3cccc(Cl)c3)n2c(C)c1Br,.,.,-56*,.,-27,-1%
O=C1Nc2ccccc2Nc2ccccc21,5%,13%,8,-3%,-11,.
O=C(OCC(=O)N1CCCCCC1)c1ccc(Cl)c(S(=O)(=O)N2CCCC2)c1,-14%,-4%,-61*,-1%,-2,2%
CCc1nnc(NC(=O)c2cc(-c3ccco3)nc3ccccc23)s1,20%,.,-78*,?,-28,-6%
COc1ccc(CN(C)C(=O)c2ccc(NS(=O)(=O)c3ccc(C)c([N+](=O)[O-])c3)cc2)c(OC)c1OC,-2%,-2%,-5,1%,4,.
CCCCC1=CC2=C(c3ccco3)C(=O)C(C)(OC(=O)c3ccc(OC)cc3)C(=O)C2=CN1Cc1ccccc1 (stereo unspecified),1%,?,-71*,-8%,-9,-2%
NC(=O)c1c(NC(=O)CN2CCCC2)sc2c1CCCC2,0%,4%,-53*,-8%,-3,3%
Cc1c2cnn(CC(=O)Nc3c(F)c(F)cc(F)c3F)c(=O)c2c(C)n1Cc1ccccc1F,21%,?,-56*,-22%,?,4%
O=C(NCC1CCCO1)c1cc(-c2ccco2)nc2ccccc12 (stereo unspecified),-18%,?,?,-15%,-5,.
Cc1ccc(C(CCN(Cc2ccccc2)C(=O)c2ccco2)c2ccco2)cc1 (stereo unspecified),?,?,-58*,-8%,-7,-2%
Cc1ccc(Nc2nc(-c3sc(N)nc3C)cs2)cc1,-12%,30%,-54*,5%,-13,-3%
COc1cc(OC)cc(C(=O)N[C@H](C(=O)OCC(=O)NC(=O)NC(C)(C)C)C(C)C)c1,-3%,-3%,-3,-1%,4,.
Cc1cc(C)c(C)c(S(=O)(=O)N[C@@H](C)C(=O)OCc2cc(=O)n3cc(Br)ccc3n2)c1C,?,?,-52*,4%,-6,-2%
O=c1cc(CN2CCN(S(=O)(=O)c3cccc(Cl)c3)CC2)c2ccc(O)cc2o1,-2%,?,-74*,-5%,-2,-6%
COc1ccc(N2CCN(C(=O)Cc3ccc(S(=O)(=O)N4CCOCC4)s3)CC2)cc1,-6%,?,-71*,-23%,-5,2%
O=C(Nc1ccc(Nc2ccncc2)cc1)c1ccc([N+](=O)[O-])cc1,5%,0%,1,i,-4,.
COC(=O)c1[nH]cnc1C(=O)c1ccccc1,-6%,3%,-61*,-9%,-1,2%
SMILES,Tb PFK block,Pin1 inhibitor,PI5P4K alpha inh,PGK inhibitor,PI4K2A block,ADP-Glo counter
NC(=O)c1c(NC(=O)c2ccccc2)sc2c1CCC2,-30%,4%,-51*,-1%,-3,-2%
O=C(Nc1sc2c(c1C(=O)O)CCCC2)c1ccccc1Cl,4%,-7%,-3,i,1,.
Cc1cc(NC(=O)c2cccc(S(=O)(=O)N3CCCC3)c2)no1,1%,-1%,.,6%,-3,.
Cc1cnc(NC(=O)CSCc2c(C)noc2C)s1,-2%,1%,6,-1%,-2,.
COc1ccc(N(C)C(=O)Nc2ccc3nsnc3c2)cc1,-4%,?,0,-2%,1,.
COc1cccc(C2Cc3ccccc3C(=O)O2)c1 (stereo unspecified),4%,7%,-5,-1%,4,.
O=C1Nc2cc(Cl)ccc2Nc2cscc21,.,0%,.,i,-6,2%
O=c1cc(CSc2nnc(-c3cccs3)n2Cc2ccccc2)nc2sc3ccccc3n12,-21%,?,-51*,-1%,-15,6%
O=C(CSc1ncnc2ccccc12)Nc1ccc2c(c1)OCCO2,-7%,4%,-14,i,6,.
COc1cc(CNc2ccc(N3CCCC3)cc2)cc(Cl)c1OC,3%,2%,-66*,10%,-14,-4%
Cc1ccc(S(=O)(=O)N(CC(=O)Nc2ccccc2C(=O)O)c2ccccc2C)cc1,-2%,2%,-51*,i,6,0%
CCOC(=O)CSc1nc2ccc(NC(=O)CSc3nnnn3Cc3ccccc3)cc2s1,7%,26%,-30,-9%,-13,-3%
C[C@H](NC(=O)c1cc2c(cn1)[nH]c1ccccc12)C(=O)O,-28%,5%,-67*,2%,-4,-6%
CC(C)(NC(=O)c1ccccc1)c1nc2ccccc2s1,?,-1%,-82*,-6%,-4,-4%
O=C(NCc1ccccc1)C(c1cc2ccccc2o1)n1c(=O)c(-c2ccco2)nc2ccccc21 (stereo unspecified),.,.,?,.,-17,.
CCOC(=O)c1c(-c2cc(OC)c(OC)c(OC)c2)csc1NC(=O)c1ccccc1,.,.,10,-3%,1,.
